Experimental data as given in PubChem BioAssay (Tox21).
Calls of active or inactive are those of the source. Where a call stands in place of a potency, no number is given. Calls come from the whole dose curve; as a rule, active = well fitted curve in the direction sought with a large enough effect in the repeat runs; inconclusive = weak or mixed curves; inactive = flat fitted curve, though single readings scatter.

Assay: qHTS assay to test for compound auto fluorescence at 460 nm (blue) in HepG2 cells (AID 720687)
Settings: autofluorescence 405/460 nm, 1 h; series mostly up to 91.3 µM
From the text: U.S. Tox21 Program National Center for Advancing Translational Sciences [NCATS] NIH Chemical Genomics Center [NCGC] U.S. Environmental Protection Agency [EPA] National Institutes of Environmental Health Sciences [NIEHS] National Toxicology Program [NTP] U.S. Food and Drug Administration [FDA] Tox21 Assay Overview: Compound auto fluorescence often interferes with screening of the compound library against various biological targets and signaling pathways. Some of these compounds may have fluorophoric properties. Such properties may interfere with the assay outputs resulting in false positives and/or negatives. To decrease such complications and ensure the compound activities are relevant in terms of biological response, the Tox21 10K compound library was screened for auto fluorescence. From the fluorophores used as reporter signals in our screening assays, the auto fluorescence equivalencies of compounds against three fluorophores have been evaluated: Triamterene, Fluorescein and Rose Bengal sodium for blue, green and red fluorescence, respectively. The fluorescence intensities were measured using Excitation/Emission wavelengths at 405/460nm, 485/535nm and 540/590nm for blue, green and red labels, respectively. This assay includes the blue fluorescence data.
Tox21 Assay Protocol Summary: 2,000 HepG2 cells in 5 uL of culture medium (MEM containing 10% FBS) per well were dispensed into black wall/clear bottom 1536-well plates using a Multidrop Combi Dispenser (ThermoFisher Scientific, Waltham, MA). The assay plates were incubated overnight at 37 C to allow cell attachment to the well bottom, followed by the transfer of 23 nL compound or DMSO vehicle by a pintool work station (Kalypsys , San Diego, CA). After the assay plates were incubated for 1 hr at 37 C and 5% CO2, fluorescence intensities in the assay plates were measured by an Envision (PerkinElmer, Shelton, CT) plate reader using three labels for measuring blue, green and red fluorescence at […] 460, 535 and 590 nm respectively.

SMILES	Potency
CC(C)C(=O)Nc1ccc([N+](=O)[O-])c(C(F)(F)F)c1	inactive
CS(=O)(=O)OCCCCOS(C)(=O)=O	inactive
CCc1nc(N)nc(N)c1-c1ccc(Cl)cc1	inactive
NC(=O)c1cccnc1	inactive
C1CCC(C(CC2CCCCN2)C2CCCCC2)CC1 (stereo not given)	inactive
C1=CC2C3C=CC(C3)C2C1 (stereo not given)	inactive
F[B-](F)(F)F	inactive
CCN(Cc1c(F)cccc1Cl)c1c([N+](=O)[O-])cc(C(F)(F)F)cc1[N+](=O)[O-]	inactive
CCCCCCCCCCCC[N+](C)(C)Cc1ccccc1	inactive
Nc1c(N=Nc2ccc(-c3ccc(N=Nc4cc(S(=O)(=O)O)c5ccccc5c4N)cc3)cc2)cc(S(=O)(=O)O)c2ccccc12	inactive
Nc1ccc(S(N)(=O)=O)cc1	inactive
CC(=O)Nc1c(I)c(NC(C)=O)c(I)c(C(=O)O)c1I	inactive
CCCC[P+](CCCC)(CCCC)CCCC	inactive
O=c1[nH]cnc2c1ncn2[C@H]1CC[C@@H](CO)O1	inactive
CN[C@H]1CC[C@@H](c2ccc(Cl)c(Cl)c2)c2ccccc21	inactive
O=C1NC(=O)C(c2ccccc2)(c2ccccc2)N1	inactive
Cc1ncc([N+](=O)[O-])n1C	inactive
CN1[C@@H]2CC(OC(=O)[C@H](CO)c3ccccc3)C[C@H]1[C@@H]1O[C@@H]12 (stereo not given in full)	inactive
COc1ccc(C(Cl)=C(c2ccc(OC)cc2)c2ccc(OC)cc2)cc1	inactive
C=C1CC[C@H](O)C/C1=C\C=C1/CCC[C@]2(C)[C@@H]([C@H](C)CCCC(C)C)CC[C@@H]12	inactive

SMILES	Potency
COc1cccc(O)c1O	inactive
COc1ccc(CN(CCN(C)C)c2ccccn2)cc1	inactive
Cc1cccc(C)c1	inactive
COc1ccc2c(c1)c(CC(=O)O)c(C)n2C(=O)c1ccc(Cl)cc1	inactive
O=C1O[C@H]([C@@H](O)CO)C(O)=C1O	inactive
CC(C)NCC(O)c1ccc(O)c(O)c1 (stereo not given)	inactive
NC(=O)n1c(O)c(C(=O)c2cccs2)c2cc(Cl)ccc21	inactive
Cc1c(C(=O)O)c(O)cc2c1C(=O)c1c(O)c([C@@H]3O[C@H](CO)[C@@H](O)[C@H](O)[C@H]3O)c(O)c(O)c1C2=O	inactive
O=c1[nH]cc(F)c(=O)[nH]1	inactive
CCCCCCc1ccc(O)cc1O	inactive
C=C(C)C(=O)OCC(C)O (stereo not given)	inactive
C[C@](N)(Cc1ccc(O)c(O)c1)C(=O)O	inactive
Cc1cn([C@H]2C=C[C@@H](CO)O2)c(=O)[nH]c1=O	inactive
C/C=C/C=C/C(=O)O	inactive
NS(=O)(=O)c1cc2c(cc1Cl)NCNS2(=O)=O	inactive
CCOC(N)=O	inactive
NS(=O)(=O)O	inactive
CCCCNC(=O)NS(=O)(=O)c1ccc(C)cc1	inactive
Cc1ccc(S(=O)(=O)O)cc1	inactive
Nc1ccc([N+](=O)[O-])cc1O	inactive
